# Measurements published in PubChem BioAssay.
# Calls of active or inactive are those of the source.
# How the values were obtained:
# [1] = binders of probe aFSTL3 on microarray, primary screen, stem cell growth factor project, biochemical, small-molecule microarray, fluorescence 635/667 (AID 1064); settings: higher = more signal;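 further: measures binding of the biotinylated anti-FSTL3 antibody to printed compounds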
# [2] = binders from COS7 lysate, DM2A8 probe, primary screen, torsin A project, cell lysate, small-molecule microarray, fluorescence 635/667 (AID 1065); settings: higher = more signal, COS7 lysate expressing mutant human TOR1A
# [3] = binders of probe aFGF2 on microarray, primary screen, stem cell growth factor project, biochemical, small-molecule microarray, fluorescence 635/667 (AID 1067); settings: higher = more signal;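 further: measures binding of biotinylated aFGF2 protein to printed compounds on slides; z-score merges feature fluorescence and signal-to-noise across triplicate slides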
# [4] = binders of probe aFGF10 on microarray, primary screen, stem cell growth factor project, biochemical, small-molecule microarray, fluorescence 635/667 (AID 1071); settings: higher = more signal;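 further: score merges 667 nm spot intensity and signal to noise from triplicate slides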
# [5] = target: Neurogenic locus notch homolog protein 2 (Homo sapiens) (UniProt Q04721); assay: Notch2 binders on small-molecule microarrays, primary screen, biochemical, small-molecule microarray, 635 nm fluorescence, stem cell growth factors (AID 1073); settings: Notch2 binding, higher = more signal
# [6] = target: Pro-neuregulin-1, membrane-bound isoform (Homo sapiens) (UniProt Q02297); assay: NRG1 binders on small-molecule microarrays, primary screen, psychiatric disease protein project, biochemical, small-molecule microarray, fluorescence 635/667 (AID 1075); settings: NRG1 binding, 635 nm fluorescence, higher = more signal;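 further: score combines 667 nm spot fluorescence with signal to noise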
# [7] = test system: Neuregulin-1 EGF-like domain; assay: binders of neuregulin-1 EGF-like domain, primary screen, biochemical, small-molecule microarray, 635 nm fluorescence (AID 1081); settings: small-molecule microarray binding, higher = more signal;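 further: binding of the protein to compounds printed on small-molecule microarray slides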
# [8] = FRG1 promoter luciferase signal modulators, primary screen, FRG1 inhibition for FSHD, cell-based, C2C12 myotubes, firefly/Renilla luciferase, luminescence (AID 1084); settings: higher = more signal, called active from +8 up or from −8 down
# [9] = binders of probe aFST on microarray, primary screen, stem cell growth factor project, biochemical, small-molecule microarray, fluorescence 635/667 (AID 1086); settings: higher = more signal;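 further: score merges 667 nm fluorescence with signal-to-noise of each printed compound spot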
# [10] = binders of probe aHhip on microarray, primary screen, stem cell growth factor project, biochemical, small-molecule microarray, fluorescence 635/667 (AID 1087); settings: higher = more signal;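 further: score merges spot fluorescence at 667nm with spot signal to noise ratio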
# [11] = test system: PRMT1 (protein arginine N-methyltransferase 1); assay: PRMT1 binders on small-molecule microarrays, primary screen, biochemical, small-molecule microarray, 635 nm fluorescence (AID 1088); settings: small-molecule microarray binding, higher = more signal;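 further: binding of Prmt1 protein to compounds spotted on small-molecule microarray slides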
# [12] = yeast growth modulation, basal conditions, primary screen, YJM789 clinical isolate, OD600, 24 h (AID 1089);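 further: growth of clinical yeast isolate S. cerevisiae YJM 789 seeded 1000 cells per well; test concentration not given here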; settings: S. cerevisiae YJM789 growth, higher = more signal, called active from +8 up or from −8 down
# [13] = fission yeast growth modulation, primary screen, strain 972, OD600, 24 h, no modulator (AID 1090);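 further: basal condition with compound alone and no growth modifier present; test concentration not given here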; settings: S. pombe 972 growth, higher = more signal, called active from +8 up or from −8 down
# [14] = S. cerevisiae growth modulation with rapamycin, primary screen, strain BY4716, OD600, 96 h (AID 1091); settings: higher = more signal, called active from +8 up or from −8 down; further: test concentration not given here
# [15] = target: Torsin-1A-interacting protein 2 (Homo sapiens) (UniProt Q8NFQ8); assay: LULL1 binders on small-molecule microarray, primary screen, cell lysate, human LULL1 lysate, 635/667 nm fluorescence (AID 1092); settings: hLULL1 lysate binding, 635 nm fluorescence, higher = more signal;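 further: probe is lysate of COS7 cells overexpressing human LULL1; score merges per-feature 667 nm fluorescence with signal-to-noise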
# [16] = E. coli growth modulation, two-sided OD650, primary screen, E. coli filamentation project, strain DRC41, 24 h (AID 1093); settings: OD650, 24 h, higher = more signal, called active from +8 up or from −8 down;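 further: MC1000 strain lacking acrAB efflux and sulA so SOS filamentation is blocked; test concentration not given here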
# [17] = small-molecule microarray binders of probe aLefty2, primary screen, biochemical, biotinylated probe, 635/667 nm fluorescence (AID 1094); settings: higher = more signal;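 further: score merges spot fluorescence near 667 nm with spot signal-to-noise ratio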
# [18] = test system: Noggin (protein binding on small-molecule microarray); assay: Noggin binders on small-molecule microarray, primary screen, biochemical, 635/667 nm fluorescence (AID 1095); settings: 635 nm fluorescence, higher = more signal;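 further: score merges 667 nm feature fluorescence with signal to noise over triplicate slides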
# [19] = target: Neurogenic locus notch homolog protein 3 (Homo sapiens) (UniProt Q9UM47); assay: NOTCH3 binders on small-molecule microarray, primary screen, biochemical, 635/667 nm fluorescence (AID 1096); settings: NOTCH3 binding, 635 nm fluorescence, higher = more signal
# [20] = small-molecule microarray binders of probe aEGFR, primary screen, biochemical, biotinylated probe, 635/667 nm fluorescence (AID 1097); settings: higher = more signal;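 further: probe is a biotinylated anti-EGFR antibody binding compounds printed on slides; score combines fluorescence near 667 nm and signal to noise of each spot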
# Chain of Neurogenic locus notch homolog protein 3 (Homo sapiens) (Q9UM47 whole entry, looked up): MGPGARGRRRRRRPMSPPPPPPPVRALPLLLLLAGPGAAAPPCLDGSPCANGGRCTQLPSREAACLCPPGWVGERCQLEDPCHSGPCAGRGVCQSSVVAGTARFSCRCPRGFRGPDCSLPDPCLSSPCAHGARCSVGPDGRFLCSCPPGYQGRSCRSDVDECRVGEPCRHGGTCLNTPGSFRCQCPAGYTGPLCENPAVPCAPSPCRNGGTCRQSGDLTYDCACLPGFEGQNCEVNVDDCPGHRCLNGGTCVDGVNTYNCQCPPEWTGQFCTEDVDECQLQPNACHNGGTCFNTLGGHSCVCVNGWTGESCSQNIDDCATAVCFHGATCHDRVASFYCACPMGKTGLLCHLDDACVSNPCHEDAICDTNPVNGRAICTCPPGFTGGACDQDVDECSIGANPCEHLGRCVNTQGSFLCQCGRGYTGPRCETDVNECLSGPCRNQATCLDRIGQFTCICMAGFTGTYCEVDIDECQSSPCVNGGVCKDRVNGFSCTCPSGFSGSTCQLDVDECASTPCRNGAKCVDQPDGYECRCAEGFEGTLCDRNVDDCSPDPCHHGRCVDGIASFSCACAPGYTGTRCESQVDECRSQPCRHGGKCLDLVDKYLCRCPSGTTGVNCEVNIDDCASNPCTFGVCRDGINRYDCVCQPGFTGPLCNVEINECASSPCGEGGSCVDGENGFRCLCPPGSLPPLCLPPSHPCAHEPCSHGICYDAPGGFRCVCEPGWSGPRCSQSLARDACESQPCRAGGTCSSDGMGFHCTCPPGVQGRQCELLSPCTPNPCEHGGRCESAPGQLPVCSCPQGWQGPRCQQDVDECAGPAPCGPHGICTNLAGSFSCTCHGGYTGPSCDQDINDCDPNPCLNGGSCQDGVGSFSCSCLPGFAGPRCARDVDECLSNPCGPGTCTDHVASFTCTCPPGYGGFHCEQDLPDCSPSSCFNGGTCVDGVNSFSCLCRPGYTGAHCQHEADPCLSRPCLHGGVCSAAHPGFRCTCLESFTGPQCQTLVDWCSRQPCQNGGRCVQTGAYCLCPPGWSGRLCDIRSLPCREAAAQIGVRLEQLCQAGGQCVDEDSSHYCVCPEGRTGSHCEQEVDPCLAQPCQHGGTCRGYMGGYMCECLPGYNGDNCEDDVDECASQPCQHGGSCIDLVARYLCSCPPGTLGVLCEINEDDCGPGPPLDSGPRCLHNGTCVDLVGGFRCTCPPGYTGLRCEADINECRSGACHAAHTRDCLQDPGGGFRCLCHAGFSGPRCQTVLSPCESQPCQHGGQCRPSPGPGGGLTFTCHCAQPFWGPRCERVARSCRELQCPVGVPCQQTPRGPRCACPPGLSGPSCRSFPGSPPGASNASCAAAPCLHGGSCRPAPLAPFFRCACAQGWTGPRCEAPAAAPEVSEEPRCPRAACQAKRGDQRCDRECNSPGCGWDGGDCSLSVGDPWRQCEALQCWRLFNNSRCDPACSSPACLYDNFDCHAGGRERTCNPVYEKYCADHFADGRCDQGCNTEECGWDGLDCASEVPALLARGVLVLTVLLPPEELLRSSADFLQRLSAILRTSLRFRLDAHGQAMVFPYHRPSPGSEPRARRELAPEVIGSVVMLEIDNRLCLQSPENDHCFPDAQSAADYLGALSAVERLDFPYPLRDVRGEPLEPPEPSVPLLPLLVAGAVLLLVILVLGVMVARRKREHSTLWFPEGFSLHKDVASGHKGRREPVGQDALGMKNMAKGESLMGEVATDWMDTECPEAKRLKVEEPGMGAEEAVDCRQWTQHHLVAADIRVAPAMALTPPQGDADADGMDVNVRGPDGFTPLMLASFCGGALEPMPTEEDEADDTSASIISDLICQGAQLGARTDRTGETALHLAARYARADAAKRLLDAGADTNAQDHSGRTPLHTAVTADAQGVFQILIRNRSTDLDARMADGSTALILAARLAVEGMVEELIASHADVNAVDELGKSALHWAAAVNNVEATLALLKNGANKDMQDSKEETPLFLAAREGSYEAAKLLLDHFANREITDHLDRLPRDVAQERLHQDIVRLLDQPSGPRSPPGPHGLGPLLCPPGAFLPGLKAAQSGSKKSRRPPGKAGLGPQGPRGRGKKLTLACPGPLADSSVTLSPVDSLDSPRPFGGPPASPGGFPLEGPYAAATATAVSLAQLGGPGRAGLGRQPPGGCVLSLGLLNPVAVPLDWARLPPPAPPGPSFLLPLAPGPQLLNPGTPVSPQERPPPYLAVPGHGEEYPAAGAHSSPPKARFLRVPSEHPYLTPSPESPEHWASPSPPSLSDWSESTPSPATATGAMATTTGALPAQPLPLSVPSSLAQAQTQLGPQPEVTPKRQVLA
# Chain of Neurogenic locus notch homolog protein 2 (Homo sapiens) (Q04721 whole entry, looked up, canonical isoform): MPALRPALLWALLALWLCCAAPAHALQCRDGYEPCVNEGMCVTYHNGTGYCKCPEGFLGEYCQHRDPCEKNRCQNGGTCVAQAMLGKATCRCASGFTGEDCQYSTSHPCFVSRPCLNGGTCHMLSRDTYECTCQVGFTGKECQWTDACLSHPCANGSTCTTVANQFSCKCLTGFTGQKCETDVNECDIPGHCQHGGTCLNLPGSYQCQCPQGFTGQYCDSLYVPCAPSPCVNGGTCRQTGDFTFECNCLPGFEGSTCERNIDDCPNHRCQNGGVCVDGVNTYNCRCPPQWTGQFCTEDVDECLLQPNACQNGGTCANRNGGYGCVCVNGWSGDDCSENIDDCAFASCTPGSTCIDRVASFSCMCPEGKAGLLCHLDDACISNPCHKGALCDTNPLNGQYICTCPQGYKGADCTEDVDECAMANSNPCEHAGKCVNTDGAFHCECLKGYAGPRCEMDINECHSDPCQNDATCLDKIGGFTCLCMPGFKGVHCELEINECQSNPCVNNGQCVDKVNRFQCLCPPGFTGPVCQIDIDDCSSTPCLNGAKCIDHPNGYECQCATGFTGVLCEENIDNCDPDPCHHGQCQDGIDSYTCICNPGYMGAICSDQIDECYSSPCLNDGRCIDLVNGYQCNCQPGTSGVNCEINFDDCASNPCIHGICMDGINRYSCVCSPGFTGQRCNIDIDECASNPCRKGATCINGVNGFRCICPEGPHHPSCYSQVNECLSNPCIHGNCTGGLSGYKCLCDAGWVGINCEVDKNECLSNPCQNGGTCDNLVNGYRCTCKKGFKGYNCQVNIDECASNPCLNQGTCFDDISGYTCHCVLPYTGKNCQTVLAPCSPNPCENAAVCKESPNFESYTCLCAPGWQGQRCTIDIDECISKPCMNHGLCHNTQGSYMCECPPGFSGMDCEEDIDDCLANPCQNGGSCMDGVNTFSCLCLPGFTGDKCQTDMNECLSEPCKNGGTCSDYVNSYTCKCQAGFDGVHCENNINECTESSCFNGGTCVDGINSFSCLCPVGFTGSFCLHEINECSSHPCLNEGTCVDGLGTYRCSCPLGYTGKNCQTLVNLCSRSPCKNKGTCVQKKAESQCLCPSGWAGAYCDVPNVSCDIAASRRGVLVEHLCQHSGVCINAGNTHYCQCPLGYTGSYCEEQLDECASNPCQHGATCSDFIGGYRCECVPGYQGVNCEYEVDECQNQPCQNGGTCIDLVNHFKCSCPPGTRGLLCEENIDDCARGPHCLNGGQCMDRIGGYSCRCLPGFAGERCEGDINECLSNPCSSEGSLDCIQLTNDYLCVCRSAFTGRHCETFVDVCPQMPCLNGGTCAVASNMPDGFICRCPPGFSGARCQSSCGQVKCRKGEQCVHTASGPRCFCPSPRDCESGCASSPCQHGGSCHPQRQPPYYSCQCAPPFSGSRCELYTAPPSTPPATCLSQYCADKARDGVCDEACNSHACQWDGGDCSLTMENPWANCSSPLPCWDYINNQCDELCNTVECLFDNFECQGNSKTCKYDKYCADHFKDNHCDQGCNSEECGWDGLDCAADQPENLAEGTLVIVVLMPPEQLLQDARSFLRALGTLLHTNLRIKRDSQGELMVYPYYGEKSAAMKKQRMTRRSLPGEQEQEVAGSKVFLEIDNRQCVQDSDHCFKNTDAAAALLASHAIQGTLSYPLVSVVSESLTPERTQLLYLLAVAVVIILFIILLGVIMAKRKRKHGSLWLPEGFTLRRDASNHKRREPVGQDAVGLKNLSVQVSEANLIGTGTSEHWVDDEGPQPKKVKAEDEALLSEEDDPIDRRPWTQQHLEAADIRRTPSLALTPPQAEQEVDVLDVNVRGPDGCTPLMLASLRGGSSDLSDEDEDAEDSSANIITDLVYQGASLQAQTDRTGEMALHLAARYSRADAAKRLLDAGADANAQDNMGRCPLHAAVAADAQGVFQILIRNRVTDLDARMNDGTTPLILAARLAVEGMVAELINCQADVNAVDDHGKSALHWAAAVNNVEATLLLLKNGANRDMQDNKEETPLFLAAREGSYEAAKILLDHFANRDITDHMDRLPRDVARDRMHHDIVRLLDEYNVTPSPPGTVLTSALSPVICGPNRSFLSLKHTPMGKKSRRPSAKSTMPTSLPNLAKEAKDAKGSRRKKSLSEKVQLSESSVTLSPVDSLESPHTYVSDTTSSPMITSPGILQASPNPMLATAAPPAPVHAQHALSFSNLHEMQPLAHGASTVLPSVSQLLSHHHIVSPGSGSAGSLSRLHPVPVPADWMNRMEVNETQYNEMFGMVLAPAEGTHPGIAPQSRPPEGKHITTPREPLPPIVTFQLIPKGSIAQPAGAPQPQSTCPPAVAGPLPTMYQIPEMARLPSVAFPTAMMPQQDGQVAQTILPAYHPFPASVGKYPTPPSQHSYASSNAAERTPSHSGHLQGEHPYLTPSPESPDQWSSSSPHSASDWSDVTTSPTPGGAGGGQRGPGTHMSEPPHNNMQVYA
SMILES,composite z-score [1],composite z-score [2],composite z-score [3],composite z-score [4],composite z-score [5],composite z-score [6],composite z-score [7],z-score [8],composite z-score [9],composite z-score [10],composite z-score [11],z-score [12],z-score [13],z-score [14],composite z-score [15],z-score [16],composite z-score [17],composite z-score [18],composite z-score [19],composite z-score [20]
[N-]=[N+]=NCc1ccccc1[C@H]1OC(c2ccc(OCCCO)cc2)=N[C@@]1(CCS(=O)(=O)c1ccccc1)C(N)=O,0.573,1.33,0.145,0.763,1.65,2.03,1.36,4.66 (inactive),0.805,-0.0645,1.47,0.0249 (inactive),-0.131 (inactive),-0.595 (inactive),3.36,-0.199 (inactive),0.074,0.086,0.861,0.0929
CC(C)C(O)C1C=CC2C(=O)N(C)C(=O)C2N1N(c1ccccc1)c1ccccc1 (stereo not given),0.626,-0.312,-0.0613,-0.577,0.461,0.371,-0.142,-0.165 (inactive),0.272,0.0139,-2.15,1.01 (inactive),1.55 (inactive),1.5 (inactive),2.17,-0.573 (inactive),0.0443,-0.306,-0.853,0.102
CN(C)CCCNC(=O)[C@@H]1c2ccccc2C(=O)N(CC23CC4CC(CC(C4)C2)C3)[C@H]1c1ccc(CO)cc1,-0.782,1.13,0.0878,0.837,1.28,1.15,1.39,-1.92 (inactive),0.445,-0.128,1.53,-0.0129 (inactive),-7.98 (inactive),-2.06 (inactive),3.24,0.583 (inactive),-0.227,0.954,1.05,-0.0801
Cc1ccc(S[C@]2(C(=O)NCC(C)C)CC(=O)N(Cc3ccccc3Cl)[C@@H]2c2ccc(CO)cc2I)cc1,0.699,1.65,-0.0818,0.452,-1.11,1.54,1.36,-1.45 (inactive),-0.414,-0.0645,0.939,-1.38 (inactive),-1.87 (inactive),0.0522 (inactive),1.8,-0.712 (inactive),0.225,-1.08,-0.309,-0.304
CC=CC(O)C1C=CC2C(=O)N(C)C(=O)C2N1N1CCCCC1 (stereo not given),-0.0771,0.326,-0.0231,0.862,1.45,1.85,1.26,1.89 (inactive),0.697,-0.305,1.34,-0.322 (inactive),1.01 (inactive),-0.207 (inactive),3.52,-1.53 (inactive),0.0974,0.605,1.09,-0.115
Cc1ccc(C(C)CC(O)C2C=CC3C(=O)N(c4ccccc4)C(=O)C3N2Nc2ccc(C(C)C)cc2)o1 (stereo not given),1.15,1.05,0.102,0.712,1.58,1.93,0.765,0.543 (inactive),0.992,-0.0772,0.843,0.379 (inactive),0.0145 (inactive),0.842 (inactive),1.28,-1.36 (inactive),0.295,-0.641,1.04,0.14
COCCCNC(=O)[C@]1(Cc2ccccc2N=[N+]=[N-])N=C(c2ccc(OCCCO)cc2)O[C@@H]1c1ccccc1N=[N+]=[N-],0.421,-0.0585,0.0797,0.491,1.3,1.86,1.15,-1.93 (inactive),0.847,-0.0296,1.26,-0.922 (inactive),-0.808 (inactive),1.75 (inactive),2.72,0.561 (inactive),0.23,0.115,0.836,0.0656
CCOc1cc(C(O)C2C=CC3C(=O)N(C4CCCCC4)C(=O)C3N2Nc2ccc(OC)cc2)ccc1O (stereo not given),0.26,0.456,0.0465,0.339,1.64,1.72,1.28,1.79 (inactive),0.775,-0.132,1.17,-0.344 (inactive),-0.118 (inactive),-0.129 (inactive),3.21,-0.0874 (inactive),0.0252,0.163,1.05,0.0295
COc1ccc([Si](C)(C)[C@H]2[C@H](CC(=O)N3Cc4ccccc4C[C@H]3CO)O[C@@]3(C(=O)N(Cc4cccc(N5CCCCC5=O)c4)c4ccccc43)[C@@H]2C)cc1,0.0111,0.576,0.085,0.36,0.246,0.175,1.2,-2.09 (inactive),0.342,0.0274,1.29,-2.19 (inactive),0.522 (inactive),0.925 (inactive),1.79,-0.0352 (inactive),0.02,1.02,1.09,-0.0471
O=C1O[C@@H](c2ccccc2)[C@@H](c2ccccc2)N2[C@@H](c3ccccc3OCCO)[C@]3(C(=O)Nc4ccccc43)[C@@H](C(=O)NC[C@H](O)c3ccccc3)[C@H]12,0.421,0.98,-0.0937,0.0718,-0.843,0.551,1.2,-2.8 (inactive),-0.127,-0.226,1.4,2.62 (inactive),1.68 (inactive),5.71 (inactive),2.69,-0.467 (inactive),-0.139,-0.84,-0.359,-0.207
